The record followed here is PMC7826789 (International Journal of Molecular Sciences, 2021).

Test systems include MAP4K2; MAP4K3; MAP4K4; MAP4K5; MAPKAPK2; MAPKAPK5; MARK1; MARK2; MARK3; MARK4; MAST1; MELK; MERTK; MET(M1250T).
Holding throughout (conditions): Compound Concentration (nM):1000
The next assay relates to T1, MEK1.
T1 construct: gene MAP2K1

The subject of another assay is T2, MEK2.
T2 construct: gene MAP2K2

The next assay relates to T3, MEK3.
T3 construct: gene MAP2K3

In a further assay the test system is T4, MEK4.
T4 construct: gene MAP2K4

In the next assay the test system is T5, MEK5.
T5 construct: gene MAP2K5

Another assay deals with T6, MEK6.
T6 construct: gene MAP2K6
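Further: KINOMEscan scanMAX binding as percent activity remaining versus control; lower means stronger binding.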

As to `COC(=O)Nc1nc2ccc(Oc3ccc(NC(=O)Nc4cc(C(F)(F)F)ccc4F)cc3)cc2s1.Cl` [GW693917A], the “Percent Control” value with MAP4K2 was 78%; in the assay on MAP4K3 it was 100%; with MAP4K4, 57%; with MAP4K5, 71%; in the assay on MAPKAPK2, 94%; in the assay on MAPKAPK5, 78%. For the same compound, the “Percent Control” value with MARK1 is 100%; in the assay with MARK2 it was 78%; with MARK3, 73%; with MARK4, 99%; in the assay on MAST1, 41%; in the assay with MEK1 it was 76%. The “Percent Control” value in the assay on MEK2 is 78%; with MEK3, 100%; in the assay with MEK4, 96%; with MEK5, 15%; in the assay with MEK6, 98%; in the assay with MELK it was 72%. Also, the “Percent Control” value with MERTK is 6.9%; in the assay on MET(M1250T), 19%.

`Cl.O=S1CCN(Cc2ccc(-c3ccc4ncnc(Nc5ccc(OCc6ccccc6)c(F)c5)c4c3)o2)CC1` [GW576924A]: the “Percent Control” value in the assay on MAP4K2 is 100%; with MAP4K3, 100%; in the assay with MAP4K4, 91%; with MAP4K5 it was 100%; in the assay with MAPKAPK2 it was 80%; with MAPKAPK5, 98%. In addition, the “Percent Control” value in the assay with MARK1 was 91%; in the assay on MARK2, 100%; in the assay with MARK3, 100%; with MARK4 it was 89%; in the assay on MAST1, 65%; in the assay on MEK1 it was 83%. Also, the “Percent Control” value with MEK2 is 93%; in the assay with MEK3, 100%; in the assay on MEK4 it was 98%; with MEK5, 12%; in the assay with MEK6, 91%; with MELK, 95%. For the same compound, the “Percent Control” value came to 60% with MERTK and 100% with MET(M1250T).

On to `COc1cc(C=NNc2ncnc3c2cnn3-c2ccccc2)ccc1O` [GW513184X], for which the “Percent Control” value with MAP4K2 was 89%; in the assay with MAP4K3, 100%; in the assay on MAP4K4, 66%; in the assay on MAP4K5 it was 94%; with MAPKAPK2, 100%; in the assay on MAPKAPK5, 97%. Moreover, the “Percent Control” value is 97% in the assay on MARK1; 90% in the assay with MARK2; 100% in the assay with MARK3; 93% with MARK4; 83% in the assay on MAST1; 76% in the assay on MEK1. Also, the “Percent Control” value in the assay on MEK2 is 82%; in the assay with MEK3, 100%; in the assay with MEK4, 100%; in the assay with MEK5, 4.6%; in the assay with MEK6 it was 100%; in the assay with MELK, 93%. The “Percent Control” value is reported as 93% in the assay on MERTK and 21% in the assay with MET(M1250T).

As for `COc1ccccc1-c1cc(/C=C2\C(=O)Nc3ncc(Br)cc32)cc(Br)c1O` [GW442130X], the “Percent Control” value is 89% in the assay with MAP4K2; 100% in the assay with MAP4K3; 96% with MAP4K4; 94% in the assay on MAP4K5; 100% in the assay with MAPKAPK2; 100% in the assay with MAPKAPK5. Moreover, the “Percent Control” value with MARK1 was 81%; in the assay with MARK2, 100%; with MARK3, 100%; in the assay with MARK4, 100%; with MAST1, 85%; with MEK1, 74%. Further, the “Percent Control” value with MEK2 is 82%; in the assay on MEK3 it was 72%; in the assay with MEK4 it was 86%; with MEK5, 64%; in the assay on MEK6, 76%; in the assay with MELK, 94%. The results for the “Percent Control” value in the assay on MERTK and in the assay with MET(M1250T) were 95% and 96%, respectively.

Turning to `COc1ccc2cc(-c3c(-c4ccncc4)nc(-c4ccc(S(C)(=O)=O)cc4C)n3C)ccc2c1` [SB-633825], the “Percent Control” value in the assay on MAP4K2 was 93%; with MAP4K3 it was 93%; with MAP4K4 it was 39%; with MAP4K5, 91%; in the assay with MAPKAPK2, 100%; with MAPKAPK5, 95%. In addition, the “Percent Control” value with MARK1 is 88%; with MARK2, 93%; with MARK3, 100%; with MARK4 it was 71%; in the assay with MAST1, 68%; in the assay with MEK1, 85%. For the same compound, the “Percent Control” value in the assay with MEK2 is 80%; with MEK3 it was 70%; with MEK4, 72%; in the assay with MEK5 it was 61%; with MEK6, 100%; in the assay on MELK it was 84%. The “Percent Control” value is recorded as 82% in the assay on MERTK and 76% in the assay on MET(M1250T).

`Nc1ncnc2occ(-c3ccc(NC(=O)Nc4cc(C(F)(F)F)ccc4F)cc3)c12` [GW770249X]: the “Percent Control” value is 27% in the assay with MAP4K2; 29% in the assay with MAP4K3; 56% in the assay on MAP4K4; 11% in the assay on MAP4K5; 100% with MAPKAPK2; 100% with MAPKAPK5. Further, the “Percent Control” value in the assay with MARK1 is 83%; in the assay with MARK2 it was 94%; with MARK3, 71%; with MARK4, 94%; with MAST1 it was 100%; with MEK1, 98%. Further, the “Percent Control” value is 100% with MEK2; 100% in the assay on MEK3; 100% in the assay on MEK4; 21% in the assay with MEK5; 100% in the assay with MEK6; 53% with MELK. Further, the entries for the “Percent Control” value with MERTK and with MET(M1250T) were 1.4% and 49%, respectively.

As for `COc1cc2ncnc(Nc3ccc4c(cnn4Cc4ccccc4)c3)c2cc1OC.Cl` [GW282449A], the “Percent Control” value in the assay on MAP4K2 was 93%; in the assay with MAP4K3 it was 95%; in the assay on MAP4K4 it was 100%; in the assay with MAP4K5, 88%; with MAPKAPK2, 72%; in the assay with MAPKAPK5, 88%. For the same compound, the “Percent Control” value in the assay on MARK1 is 100%; in the assay on MARK2, 100%; in the assay on MARK3, 100%; in the assay on MARK4, 100%; in the assay on MAST1, 100%; in the assay with MEK1, 37%. The “Percent Control” value was 50% in the assay on MEK2; 100% in the assay on MEK3; 100% in the assay on MEK4; 0% in the assay with MEK5; 97% in the assay on MEK6; 100% with MELK. Besides, the “Percent Control” value in the assay on MERTK is given as 83%; in the assay on MET(M1250T) it was 100%.

Consider `COc1ccc2[nH]c3c4[nH]c5ccc(OC)cc5c4c4c(c3c2c1)C(=O)NC4=O` [GW296115X], for which the “Percent Control” value was 75% in the assay with MAP4K2; 73% with MAP4K3; 2.7% in the assay on MAP4K4; 51% in the assay with MAP4K5; 100% in the assay with MAPKAPK2; 90% in the assay with MAPKAPK5. Also, the “Percent Control” value in the assay on MARK1 was 100%; in the assay with MARK2, 71%; with MARK3, 83%; with MARK4, 100%; in the assay with MAST1, 45%; in the assay on MEK1 it was 70%. Further, the “Percent Control” value with MEK2 is 59%; in the assay on MEK3 it was 46%; in the assay on MEK4, 91%; in the assay on MEK5, 0.7%; in the assay with MEK6, 97%; in the assay on MELK, 43%. For the same compound, the results for the “Percent Control” value in the assay with MERTK and with MET(M1250T) were 19% and 88%, respectively.

On to `O=C1Nc2ccc(C(=O)c3ccco3)cc2C1=Cc1cc(Cl)c(O)c(Cl)c1` [GW406108X], for which the “Percent Control” value is 90% in the assay with MAP4K2; 100% in the assay with MAP4K3; 50% in the assay with MAP4K4; 99% with MAP4K5; 100% in the assay with MAPKAPK2; 100% in the assay on MAPKAPK5. The “Percent Control” value in the assay on MARK1 was 63%; in the assay on MARK2 it was 75%; with MARK3 it was 100%; in the assay with MARK4, 100%; with MAST1, 64%; in the assay with MEK1, 76%. For the same compound, the “Percent Control” value was 91% with MEK2; 16% in the assay with MEK3; 32% in the assay with MEK4; 72% with MEK5; 72% with MEK6; 78% in the assay on MELK. The “Percent Control” value in the assay with MERTK worked out at 100%; in the assay on MET(M1250T) it was 59%.

With `Cc1cc(O)cc(C)c1/C=C/c1cncc(C(N)=O)c1` [GW435821X], the “Percent Control” value in the assay on MAP4K2 is 56%; in the assay on MAP4K3, 81%; in the assay on MAP4K4, 100%; with MAP4K5 it was 100%; with MAPKAPK2, 100%; with MAPKAPK5, 100%. Besides, the “Percent Control” value is 100% with MARK1; 100% in the assay on MARK2; 91% with MARK3; 78% in the assay on MARK4; 100% in the assay on MAST1; 81% in the assay with MEK1. Further, the “Percent Control” value is 89% in the assay with MEK2; 100% in the assay with MEK3; 100% in the assay with MEK4; 5.3% with MEK5; 100% in the assay with MEK6; 95% in the assay on MELK. Further, the “Percent Control” value in the assay with MERTK and in the assay with MET(M1250T) was 100% each time.
